In PubChem BioAssay (NCI):
The panel holds about 79,000 compounds, 15% with a hit somewhere; the sample as a whole holds those more often. Activity calls are given as the source filed them. No stated cut-off is given here; in the data, active means growth inhibition above about 70%; inactive means the rest.

Columns and labels:
[1] = NCI Yeast Anticancer Drug Screen. Data for the rad52 strain (AID 147);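 further: 0% = growth of vehicle-treated control cultures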; settings: S. cerevisiae rad52 mutant growth inhibition, stronger effect = higher value
Summary of the method: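 Screen used a yeast mutant impaired in DNA repair. After compound exposure, growth was measured. Values reflect inhibition compared with vehicle-treated cells.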

[2] = NCI Yeast Anticancer Drug Screen. Data for the wt1 strain (AID 149);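 further: 0% = growth of vehicle-treated wt1 cultures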; settings: S. cerevisiae wt1 strain (SPY 50644) growth inhibition, stronger effect = higher value
Summary of the method: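 The wt1 strain was treated with compounds, and growth was compared with vehicle-treated cultures to give inhibition.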

[3] = NCI Yeast Anticancer Drug Screen. Data for the rad50EPP+ strain (AID 151);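 further: 0% = growth of vehicle-treated control cultures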; settings: S. cerevisiae rad50 mutant strain, stronger effect = higher value
Summary of the method: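 Exposing the rad50EPP+ strain to each compound, growth was compared with vehicle-only cultures to give inhibition.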

[4] = NCI Yeast Anticancer Drug Screen. Data for the mgt1 strain (AID 153); settings: S. cerevisiae mgt1 mutant growth inhibition, stronger effect = higher value
Summary of the method: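 Genetically defined yeast (mgt1) treated with compound; inhibition of growth expressed against vehicle-treated controls.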

[5] = NCI Yeast Anticancer Drug Screen. Data for the rad50 strain (AID 155);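 further: 0% = growth of vehicle-only cultures of the same strain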; settings: S. cerevisiae rad50 strain growth inhibition, stronger effect = higher value
Summary of the method: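 Cells are treated with compound, grown, and their growth is then scored against vehicle-only cultures of the same repair-deficient yeast strain.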

[6] = NCI Yeast Anticancer Drug Screen. Data for the mec2-1 strain (AID 157); settings: S. cerevisiae mec2-1 strain, stronger effect = higher value
Summary of the method: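 Readout is yeast growth inhibition, normalised to vehicle-treated controls, in the mec2-1 strain exposed to compound.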

[7] = NCI Yeast Anticancer Drug Screen. Data for the rad14 strain (AID 159);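 further: 0% = growth of vehicle-treated control cultures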; settings: S. cerevisiae rad14 strain growth inhibition, stronger effect = higher value
Summary of the method: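 Readout: yeast growth inhibition, referenced to vehicle-only cultures. Strain bears a defined alteration in DNA damage repair.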

[8] = NCI Yeast Anticancer Drug Screen. Data for the sgs1 mgt1 strain (AID 161);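 further: 0% = growth of cultures given vehicle only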; settings: S. cerevisiae sgs1 mgt1 strain, stronger effect = higher value
Summary of the method: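 Percent growth inhibition was derived by comparing compound-exposed mutant yeast with vehicle-exposed cultures. The strain carries alterations in DNA damage repair.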

[9] = NCI Yeast Anticancer Drug Screen. Data for the cln2 rad14 strain (AID 165);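 further: 0% = growth equal to vehicle treated cultures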; settings: S. cerevisiae cln2 rad14 strain, stronger effect = higher value
Summary of the method: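 Relative to vehicle controls, growth inhibition of compound-treated cln2 rad14 yeast was recorded.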

[10] = NCI Yeast Anticancer Drug Screen. Data for the bub3 strain (AID 167); settings: S. cerevisiae bub3 mutant strain, stronger effect = higher value
Summary of the method: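 Part of a panel of yeast mutants defective in DNA damage repair or cell cycle regulation. Each strain is grown with compound, and inhibition is calculated relative to solvent-treated cultures.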

[11] = NCI Yeast Anticancer Drug Screen. Data for the wt2 strain (AID 169);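 further: 0% = growth of vehicle-treated yeast cultures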; settings: S. cerevisiae wt2 strain growth inhibition, stronger effect = higher value
Summary of the method: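 Values express reduction in yeast growth under compound treatment, referenced to vehicle-treated cells.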

[12] = NCI Yeast Anticancer Drug Screen. Data for the mlh1 strain (AID 171);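 further: 0% = growth of vehicle-treated control cultures of the same strain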; settings: S. cerevisiae mlh1 strain growth inhibition, stronger effect = higher value
Summary of the method: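 Steps: expose the defined-mutant yeast strain to compound; expose a parallel culture to vehicle; measure growth; express compound effect as inhibition relative to the vehicle culture.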

[13] = NCI Yeast Anticancer Drug Screen. Data for the sgs1 strain (AID 173);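 further: 0% = growth of vehicle-only control cultures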; settings: S. cerevisiae sgs1 mutant, stronger effect = higher value
Summary of the method: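 Treat defined-mutant yeast with compound; measure growth; calculate inhibition relative to vehicle-treated cells.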

[14] = NCI Yeast Anticancer Drug Screen. Data for the mlh1 rad18 strain (AID 175); settings: S. cerevisiae mlh1 rad18 strain growth inhibition, stronger effect = higher value
Summary of the method: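 Test agents were incubated with a yeast strain of defined genotype (DNA damage repair defect). Inhibition of growth was derived by comparison with vehicle-exposed cultures.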

[15] = NCI Yeast Anticancer Drug Screen. Data for the rad18 strain (AID 177); settings: S. cerevisiae rad18 mutant growth inhibition, stronger effect = higher value
Summary of the method: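 A genetically defined yeast mutant impaired in DNA damage repair was treated with test compounds, then its growth was measured against cultures receiving vehicle alone.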

[16] = at 5.0 µM (retest, dose inferred, filed as 0.5)
[17] = at 50.0 µM (retest, dose inferred, filed as 5.0)

Measured: growth inhibition

Oc1ccc(N=Nc2ccc(Cl)cc2)cc1
inactive: [1]; at 1.2 µM 3% | [1]; at 3.7 µM 23% | [2]; at 1.2 µM -2% | [2]; at 3.7 µM 7% | [2]; at 11.0 µM 52% | [3]; at 1.2 µM 8% | [3]; at 3.7 µM 12% | [3]; at 11.0 µM 50% | [4]; at 1.2 µM -3% | [4]; at 3.7 µM 4% | [4]; at 11.0 µM 61% | [5]; at 1.2 µM 1% | [5]; at 3.7 µM 30% | [5]; [16] -27% | [6]; at 1.2 µM 8% | [6]; at 3.7 µM 15% | [6]; [16] -13% | [7]; at 1.2 µM 2% | [7]; at 3.7 µM 7% | [7]; at 11.0 µM 60% | [8]; [16] -10% | [9]; [16] -6% | [10]; at 1.2 µM 57% | [10]; at 3.7 µM 65% | [11]; at 1.2 µM -1% | [11]; at 3.7 µM 5% | [12]; at 1.2 µM 4% | [12]; at 3.7 µM 2% | [13]; at 1.2 µM 0% | [13]; at 3.7 µM 7% | [14]; [16] 6% | [15]; at 1.2 µM 0% | [15]; at 3.7 µM 3%
active: [1]; at 11.0 µM 97% | [1]; at 33.0 µM 98% | [1]; at 100.0 µM 98% | [2]; at 33.0 µM 99% | [2]; at 100.0 µM 99% | [3]; at 33.0 µM 98% | [3]; at 100.0 µM 97% | [4]; at 33.0 µM 99% | [4]; at 100.0 µM 99% | [5]; at 11.0 µM 94% | [5]; at 33.0 µM 99% | [5]; [17] 99% | [5]; at 50.0 µM 99.5% | [5]; at 100.0 µM 98% | [6]; at 11.0 µM 90% | [6]; at 33.0 µM 99% | [6]; [17] 98% | [6]; at 50.0 µM 98.2% | [6]; at 100.0 µM 99% | [7]; at 33.0 µM 99% | [7]; at 100.0 µM 98% | [8]; [17] 99% | [8]; at 50.0 µM 98.7% | [9]; [17] 99% | [9]; at 50.0 µM 99.5% | [10]; [16] 81% | [10]; at 11.0 µM 94% | [10]; at 33.0 µM 99% | [10]; [17] 99% | [10]; at 50.0 µM 99.2% | [10]; at 100.0 µM 99% | [11]; at 11.0 µM 93% | [11]; at 33.0 µM 99% | [11]; at 100.0 µM 99% | [12]; at 11.0 µM 77% | [12]; at 33.0 µM 99% | [12]; at 100.0 µM 99% | [13]; at 11.0 µM 87% | [13]; at 33.0 µM 99% | [13]; at 100.0 µM 98% | [14]; [17] 99% | [14]; at 50.0 µM 99.4% | [15]; at 11.0 µM 77% | [15]; at 33.0 µM 99% | [15]; at 100.0 µM 97%

CC(=O)Oc1ccc2c(c1)Cc1cc(N3C(=O)C=CC3=O)ccc1-2
active: [1]; at 11.0 µM 73% | [1]; at 33.0 µM 96% | [1]; at 100.0 µM 95% | [2]; at 33.0 µM 93% | [2]; at 100.0 µM 97% | [3]; at 1.2 µM 81% | [3]; at 3.7 µM 96% | [3]; at 11.0 µM 98% | [3]; at 33.0 µM 97% | [3]; at 100.0 µM 92% | [4]; at 33.0 µM 98% | [4]; at 100.0 µM 95% | [5]; at 11.0 µM 83% | [5]; at 33.0 µM 96% | [5]; [17] 99% | [5]; at 100.0 µM 93% | [6]; at 11.0 µM 72% | [6]; at 33.0 µM 97% | [6]; [17] 99% | [6]; at 100.0 µM 97% | [7]; at 33.0 µM 98% | [7]; at 100.0 µM 97% | [8]; [17] 99% | [9]; [17] 98% | [10]; at 33.0 µM 94% | [10]; [17] 98% | [10]; at 100.0 µM 97% | [11]; at 33.0 µM 98% | [11]; at 100.0 µM 96%
inactive: [1]; at 1.2 µM 10% | [1]; at 3.7 µM 29% | [2]; at 1.2 µM 1% | [2]; at 3.7 µM 12% | [2]; at 11.0 µM 35% | [4]; at 1.2 µM 7% | [4]; at 3.7 µM 19% | [4]; at 11.0 µM 58% | [5]; at 1.2 µM 7% | [5]; at 3.7 µM 32% | [5]; [16] 27% | [5]; at 50.0 µM 46.1% | [6]; at 1.2 µM 15% | [6]; at 3.7 µM 30% | [6]; [16] 44% | [6]; at 50.0 µM 47.7% | [7]; at 1.2 µM 10% | [7]; at 3.7 µM 25% | [7]; at 11.0 µM 61% | [8]; [16] 17% | [8]; at 50.0 µM 58.2% | [9]; [16] 7% | [9]; at 50.0 µM 24.2% | [10]; at 1.2 µM -9% | [10]; at 3.7 µM 1% | [10]; [16] 8% | [10]; at 11.0 µM 37% | [10]; at 50.0 µM 48.6% | [11]; at 1.2 µM 1% | [11]; at 3.7 µM 15% | [11]; at 11.0 µM 46%
